Assay results taken from PubChem BioAssay AID1076 (NMMLSC, 2008).
The source made the active and inactive calls.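 How the source made its calls: active means cell event count below 40, meaning activity score above 60 where score is 100 minus count; inactive means the rest.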

Test: cytotoxicity in LNCaP prostate cells – cell-based, cell event count, single point, cytotoxicity control for prostate differentiation activator project, confirmation (AID 1076);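 further: counts scatter-gated live cells after medium removal discards detached dead cells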
Settings: LNCaP cell loss, flow cytometry event count, 4 d, stronger effect = lower value

In the case of `CC(C)(C)OC(=O)N1CCC(C(=O)N2CCCCCC2)CC1`, the cell event count (at 100 µM) was 223 (inactive) and the cell event count (event count, at 10 µM) was 123.
In the case of `CC1CCCCN1CCNC(=O)c1cc2c(-c3ccccc3F)nn(C)c2s1` (stereo not drawn), the cell event count (at 100 µM) was 255 (inactive) and the cell event count (event count, at 10 µM) was 384.
For `COc1ccc(CCNC(=O)C2CCCN(Cc3nc(-c4cccc(Cl)c4)oc3C)C2)cc1OC` (stereo not drawn), the cell event count (at 100 µM) was 21 (inactive) and the cell event count (event count, at 10 µM) was 247.
With `Cc1cc(N2CCN(C)CC2)nc2ccc(NC(=O)c3ccc4c(c3)OCO4)cc12` the cell event count (at 100 µM) was 57 (inactive) and the cell event count (event count, at 10 µM) was 278.
For `COc1ccc(CN2C(=O)C(O)(CC(=O)c3c(C)n[nH]c3C)c3ccccc32)cc1OC` (stereo not drawn), the cell event count (at 100 µM) was 284 (inactive) and the cell event count (event count, at 10 µM) was 248.
With `Cc1cc(=O)c2ccccc2[nH]1` the cell event count (at 100 µM) was 143 (inactive) and the cell event count (event count, at 10 µM) was 91.
With `COc1ccc(Cl)c(N2CCN(CCCNC(=O)Nc3ccc(C)cc3)CC2)c1` the cell event count (at 100 µM) was 19 (inactive) and the cell event count (event count, at 10 µM) was 128.
In the case of `O=C(CCn1c(=O)[nH]c2ccccc2c1=O)NCCCN1CCN(c2cccc(Cl)c2)CC1`, the cell event count (at 100 µM) was 14 (inactive) and the cell event count (event count, at 10 µM) was 354.
With `CCOC(=O)C1CCN(c2nc3ccccc3nc2C(C#N)C(=O)OCCOC)CC1` (stereo not drawn) the cell event count (at 100 µM) was 17 (inactive) and the cell event count (event count, at 10 µM) was 108.
For `CC1(C)CC(=O)c2cc(OCC(=O)NCCCN3CCN(c4ccc(F)cc4)CC3)ccc2O1`, the cell event count (at 100 µM) was 17 (inactive) and the cell event count (event count, at 10 µM) was 112.
With `CC(=O)Nc1cc(C(=O)N2CCOCC2)ccc1S(=O)(=O)c1ccc(C)cc1` the cell event count (at 100 µM) was 272 (inactive) and the cell event count (event count, at 10 µM) was 300.
In the case of `O=C(CCN1C(=O)COc2ccccc21)NCCCN1CCN(c2ccc(F)cc2)CC1`, the cell event count (at 100 µM) was 117 (inactive) and the cell event count (event count, at 10 µM) was 146.
For `Nc1ccc(-n2ccnc2)cc1`, the cell event count (at 100 µM) was 173 (inactive) and the cell event count (event count, at 10 µM) was 126.
With `CCCOc1ccccc1C1CC(=O)Nc2cc3c(cc21)OCO3` (stereo not drawn) the cell event count (at 100 µM) was 6 (active) and the cell event count (event count, at 10 µM) was 56.
